Source: PubChem
This is a sample that favours compounds with a hit; in the whole collection about 3% have one here.
SENP7 block – SENP7 protease inhibition; Q9BQF6; 1.5% of 330,000 active; inhibition, % at 5 µM; recombinant SENP7, Z-RLRGG-aminoluciferin luminescence, 40 min;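 active = inhibition above about 50% at the single test dose, limit read from the data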
SENP6 block – blocks the human protease SENP6. Q9GZR1. Recombinant SENP6 catalytic domain, aminoluciferin luminescence. AID 2599. 1.8% of 330,000 active. inhibition, % at 10 µM;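 active = inhibition above about 50% at the single tested dose, limit read from the data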
Target sequence (Q9GZR1 628-1112 limits assumed): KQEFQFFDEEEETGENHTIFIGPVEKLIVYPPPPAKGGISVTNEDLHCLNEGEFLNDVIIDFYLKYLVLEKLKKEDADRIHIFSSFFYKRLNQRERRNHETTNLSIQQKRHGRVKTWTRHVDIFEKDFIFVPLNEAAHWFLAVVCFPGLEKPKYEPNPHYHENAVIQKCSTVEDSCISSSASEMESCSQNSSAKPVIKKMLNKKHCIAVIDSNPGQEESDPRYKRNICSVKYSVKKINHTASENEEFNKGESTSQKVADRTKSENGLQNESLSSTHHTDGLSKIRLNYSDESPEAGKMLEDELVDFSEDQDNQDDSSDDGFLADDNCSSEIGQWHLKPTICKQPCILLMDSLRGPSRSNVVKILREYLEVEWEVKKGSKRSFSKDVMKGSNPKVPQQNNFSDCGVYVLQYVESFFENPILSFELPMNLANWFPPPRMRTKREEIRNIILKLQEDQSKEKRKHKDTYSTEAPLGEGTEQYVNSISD
SENP8 block-1 – inhibitors of human SENP8 protease | purified SENP8, Z-RLRGG-aminoluciferin cleavage, luminescence | inhibition, % at 10 µM | 1.2% of 330,000 active | AID 2540; in the data active = inhibition above about 50%
C8 TRAIL sens – sensitizes caspase-8 expressing cells to TRAIL | NB7+C8 cells + TRAIL, ATPlite viability luminescence | inhibition (viability loss, TRAIL sensitization), % at 10 µM | 1% of 360,000 active;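 active = compounds causing at least 50% loss of cell viability in the single-dose screen, relative to plate controls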
PPC-1+TRAIL kill – compounds killing PPC-1 cancer cells with TRAIL present (potentiator screen, no TRAIL-free arm); PPC-1 cells + TRAIL, ATPLite viability luminescence; cell killing (% activity), % at 4 µM or 5 µM; 0.41% of 220,000 active; AID 1443;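 active = cell killing above 50% in the first pass at 4 µM, then a duplicate retest at 5 µM averaging 50% or more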
SENP8 block-2 – blocks human SENP8 cleavage of Nedd8 substrate. inhibition, % at 20 µM. Q96LD8. 0.64% of 360,000 active. recombinant SENP8, Nedd8 substrate fluorescence; in the data active = inhibition mostly above about 40%, no sharp cut-off; inactive = mostly below about 27%
SENP8 confirm – human SENP8 inhibition, confirmed; shares compounds with SENP7 block; AID 488912; Recombinant SENP8, Z-RLRGG-aminoluciferin luminescence, 60 min; 40% of 6,200 active; inhibition, % at 12.5 µM;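 active = mean inhibition across replicates above about 50%, limit read from the data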
SENP6 conf – human SENP6 inhibition, confirmed; shares compounds with SENP7 block; recombinant SENP6, Z-RLRGG-aminoluciferin luminescence; AID 488915; inhibition, % at 12.5 µM; 58% of 6,200 active
SENP7 confirm – confirmation of human SENP7 protease inhibitors. shares compounds with SENP7 block. recombinant SENP7, Z-RLRGG-aminoluciferin luminescence, 40 min. inhibition, % at 12.5 µM. 69% of 6,200 active. AID 488917
Casp3 SENP sel – inhibits human caspase-3 in SENP selectivity test; purified caspase-3, Z-DEVD-aminoluciferin luminescence, 60 min; shares compounds with SENP7 block; inhibition, % at 12.5 µM; 60% of 6,200 active; AID 488918;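 active = mean inhibition above about 50%, limit read from the data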
Target sequence (P42574 28-227 limits assumed): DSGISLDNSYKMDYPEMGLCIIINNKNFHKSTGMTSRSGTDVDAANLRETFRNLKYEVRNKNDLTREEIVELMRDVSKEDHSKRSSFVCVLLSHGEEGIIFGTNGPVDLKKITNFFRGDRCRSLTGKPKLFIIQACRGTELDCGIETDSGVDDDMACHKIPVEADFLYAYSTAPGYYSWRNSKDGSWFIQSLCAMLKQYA
SENP luc ctr – luminescence interference (SENP counter-screen); 39% of 6,200 active; shares compounds with SENP7 block; Pre-incubated SENP8/Z-RLRGG-aminoluciferin, luciferase luminescence interference; AID 488919; inhibition, % at 12.5 µM;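 active = mean inhibition above about 50% when retested at one dose, limit read from the data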
Of the large screens only hits and unclear results are named; the others gave an inactive call (follow-up assays come after a bar, where shown).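 The calls were made as follows, unless noted: active = mean inhibition above about 50% in the one-dose retest (limit read from the data); inactive = the rest.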

COC(=O)c1c(NC(=O)c2ccccc2C(=O)O)sc2c1CCCC2	none (no result: SENP7 block, SENP6 block, SENP8 block-1, PPC-1+TRAIL kill)
CN1CCN(c2ccc(S(=O)(=O)N3CCCCC3)cc2NC(=O)/C=C/c2ccc(OC(F)F)cc2)CC1	none (no result: PPC-1+TRAIL kill)
COc1ccc2oc(=N)c(C(=O)Nc3ccc(C)cc3)cc2c1	none (no result: PPC-1+TRAIL kill)
CN(C)CCCN(C(=O)COc1ccccc1)c1nc2c(F)cccc2s1	SENP7 block 60.7 | SENP8 confirm inactive | SENP6 conf inactive | SENP7 confirm inactive | Casp3 SENP sel inactive | SENP luc ctr inactive
C[n+]1ccc(/C=C/c2c[nH]c3ccc(F)cc23)cc1	none (no result: PPC-1+TRAIL kill)
Cc1cc(C(=O)Nc2ccc(N3CCOCC3)c3nonc23)ccc1[N+](=O)[O-]	none (no result: PPC-1+TRAIL kill)
Cc1cccnc1NC(=O)c1cc2ccccc2oc1=O	SENP7 block 91.3 | SENP8 confirm 52.6 | SENP6 conf 52.3 | SENP7 confirm 80.4 | Casp3 SENP sel 68.4 | SENP luc ctr inactive
CCNC(=O)COc1ccc(-c2ccccc2)cc1	none
COc1cccc2sc(=NC(=O)CS(=O)(=O)c3ccc(Cl)cc3)n(C)c12	none (no result: PPC-1+TRAIL kill)
O=C(Nc1cccnc1)c1ccc(-c2ccccc2)cc1	SENP7 block 82.2, SENP8 block-1 65.8 | SENP8 confirm 50.9 | SENP6 conf 70.5 | SENP7 confirm 96.3 | Casp3 SENP sel 75.2 | SENP luc ctr inactive
CCN(c1ccccc1)c1nc(=O)c2cccnc2s1	none
CCCCNc1cc(NC(C)=O)cc2cc(OC)c(OC)cc12	SENP6 block 51 | SENP8 confirm inactive | SENP6 conf 55 | SENP7 confirm inactive | Casp3 SENP sel inactive | SENP luc ctr inactive
COc1ccc(N(CC(=O)NN=C2CCN(C)CC2)S(=O)(=O)c2ccccc2)c(OC)c1	none (no result: PPC-1+TRAIL kill)
CN1C2C=C3C(C#N)=C(N)C(C#N)(C#N)[C@H](c4c(F)cccc4F)[C@H]3C1CC2 (stereo not given in full)	none
Cc1ccc(-c2cnc3c(Cl)c(C)nn3c2)cc1	SENP7 block 94, SENP6 block 65, SENP8 block-1 68 | SENP8 confirm 69 | SENP6 conf 70 | SENP7 confirm 75 | Casp3 SENP sel 80 | SENP luc ctr inactive
COc1cccc(NC(=O)c2cc3ccccc3oc2=O)c1	SENP7 block 100.0, SENP6 block 93.6, SENP8 block-1 90.1 (no result: PPC-1+TRAIL kill) | SENP8 confirm inactive | SENP6 conf inactive | SENP7 confirm inactive | Casp3 SENP sel inactive | SENP luc ctr inactive
CC1CCN(c2ccc(-c3cccc(NC(=O)c4ccco4)c3)nn2)CC1	SENP7 block 74, SENP6 block 79, SENP8 block-1 59, C8 TRAIL sens 86 (no result: PPC-1+TRAIL kill) | SENP8 confirm 66 | SENP6 conf 69 | SENP7 confirm 88 | Casp3 SENP sel 66 | SENP luc ctr inactive
COc1cc(/C=N/NC(=O)c2nc(C)cc(C)n2)ccc1O	none
CCC(=O)Nc1ccc2oc(-c3cccc(C)c3)nc2c1	SENP7 block 97.7, SENP6 block 99.2, SENP8 block-1 94.0, C8 TRAIL sens 59.6 | SENP8 confirm inactive | SENP6 conf 98.3 | SENP7 confirm 103.0 | Casp3 SENP sel 95.9 | SENP luc ctr 74.7
O=C(O)C1CCN(Cc2ccccn2)CC1	SENP6 block 83 | SENP8 confirm inactive | SENP6 conf inactive | SENP7 confirm inactive | Casp3 SENP sel inactive | SENP luc ctr inactive
O=C(Nc1cccnc1)c1cc2cc(Br)ccc2o1	SENP7 block 92, SENP6 block 91, SENP8 block-1 85 (no result: PPC-1+TRAIL kill) | SENP8 confirm 89 | SENP6 conf 88 | SENP7 confirm 100 | Casp3 SENP sel 91 | SENP luc ctr inactive
O=C(Nc1ccc(C(F)(F)F)cc1)c1ccccc1	SENP7 block 63 (no result: PPC-1+TRAIL kill) | SENP8 confirm inactive | SENP6 conf inactive | SENP7 confirm inactive | Casp3 SENP sel inactive | SENP luc ctr inactive
COc1ccc(N2CCN(CC(=O)Nc3nc(C)cs3)CC2)cc1	none (no result: PPC-1+TRAIL kill)
O=C(c1ccc(CSc2nc3ccncc3[nH]2)cc1)N1CCN(c2cccc(Cl)c2)CC1	none
CCN1CCN(C2=C(NS(=O)(=O)c3ccc(C)cc3)C(=O)c3ccccc3C2=O)CC1	SENP6 block 51.9, C8 TRAIL sens 52.0, SENP8 block-2 42.9 (no result: PPC-1+TRAIL kill) | SENP8 confirm inactive | SENP6 conf inactive | SENP7 confirm inactive | Casp3 SENP sel inactive | SENP luc ctr inactive
Cc1ccc(NC(=O)CCCCCN2C(=O)[C@@H]3Cc4ccccc4CN3C2=O)c(C)c1	none (no result: PPC-1+TRAIL kill)
Cc1csc(N/N=C/c2ccc([N+](=O)[O-])cc2)n1	none (no result: PPC-1+TRAIL kill)
Clc1ccc(-c2cc3ccccc3[nH]2)cc1	SENP6 block 71 | SENP8 confirm inactive | SENP6 conf inactive | SENP7 confirm 78 | Casp3 SENP sel inactive | SENP luc ctr inactive
NS(=O)(=O)c1ccc(CNC(=O)c2cc(-c3cccnc3)nc3ccc(Br)cc23)cc1	none (no result: PPC-1+TRAIL kill)
Cc1oc(-c2ccccc2)nc1C(=O)OCC(=O)NC(=O)NCC(C)C	SENP7 block 64.5 | SENP8 confirm inactive | SENP6 conf inactive | SENP7 confirm inactive | Casp3 SENP sel inactive | SENP luc ctr inactive
Cc1ccc(/C=C2\Sc3ccccc3C2=O)s1	SENP7 block 96, SENP6 block 94, SENP8 block-1 89 | SENP8 confirm inactive | SENP6 conf 86 | SENP7 confirm 94 | Casp3 SENP sel 67 | SENP luc ctr 65
CC(Oc1ccc2ccc(=O)oc2c1)C(=O)NC1CC(C)(C)NC(C)(C)C1 (stereo not given)	none (no result: PPC-1+TRAIL kill)
COc1ccc(/C=N/NC(=O)c2cc(C)oc2C)cc1OC	none
CO/N=C/C(C(C)=O)C(=O)Nc1ccc(Cl)cc1Cl (stereo not given)	SENP6 block 56.4 | SENP8 confirm inactive | SENP6 conf inactive | SENP7 confirm inactive | Casp3 SENP sel inactive | SENP luc ctr inactive
CC(C)(C)c1ccc(/C=C2\SC(=O)N(CCNC(=O)c3cccc(S(=O)(=O)N4CCOCC4)c3)C2=O)cc1	SENP7 block 90.4, SENP6 block 90.7, SENP8 block-1 81.9, C8 TRAIL sens 57.6 | SENP8 confirm inactive | SENP6 conf 59.0 | SENP7 confirm 73.6 | Casp3 SENP sel 54.8 | SENP luc ctr inactive
O=C(CCS(=O)(=O)c1ccccc1)Nc1nc2cc3c(cc2s1)OCCO3	none (no result: PPC-1+TRAIL kill)
